Shown are actives, neighbours in structure and some others; about 3.2% of the full set was active somewhere.
PLK1 PBD inh: blocks phosphopeptide binding to human PLK1 polo-box domain | Plk1 PBD binding of FITC phosphopeptide, fluorescence polarization | 360,000 compounds, 2.8% hits | Potency, µM, inactives show max response, negative = inhibition, usual class: inhibitors | P53350; also: potency is read from the fitted curve at half-maximal effect; series mostly up to about 57 µM; nearly all actives have a fitted effect of over 65% in size
FBPA coupling cs: inhibits coupling enzyme system, counter-screen for aldolase hits; 290,000 compounds, 0.67% hits; coupling enzyme system counterscreen, AmpLite Red fluorescence; activity change, negative = inhibition, % at 58.2 µM, hits read low; in the data active = activity change below about -30%
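Coupling enzymes only (glyceraldehyde-3-phosphate) + compound, at 57.5 uM final, 10 min RT; add substrate/coupling/AmpLite Red mix, 20 min RT; fluorescence ex 525/em 598 nm. Actives flag coupling-system interference.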
GALK inhibitor: galactokinase (human) inhibition | P51570 | Purified GALK, Kinase-Glo residual ATP luminescence | Potency, µM (doses to about 57.5 µM), for the others: top-dose activity change, negative = inhibition, actives largely listed as inhibitors | 270,000 compounds, 0.007% hits | AID 1868; also: potency is read from the fitted curve at half-maximal effect
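Compounds were pin-transferred into ATP buffer (35 uM final), then GALK plus galactose (5 nM, 100 uM final) was added. After 1 h at room temperature, Kinase-Glo Plus was added and luminescence read after 10 min.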
VDR inhibitor: blocks the human vitamin D receptor; P11473; VDR-SRC2-3 peptide fluorescence polarization, 2 h; Potency, µM, without a hit: max response, negative = inhibition, hits mostly inhibitors; 400,000 compounds, 0.93% hits; AID 504847; also: potency is read from the fitted curve at half-maximal effect
Target sequence (P11473 whole entry, looked up): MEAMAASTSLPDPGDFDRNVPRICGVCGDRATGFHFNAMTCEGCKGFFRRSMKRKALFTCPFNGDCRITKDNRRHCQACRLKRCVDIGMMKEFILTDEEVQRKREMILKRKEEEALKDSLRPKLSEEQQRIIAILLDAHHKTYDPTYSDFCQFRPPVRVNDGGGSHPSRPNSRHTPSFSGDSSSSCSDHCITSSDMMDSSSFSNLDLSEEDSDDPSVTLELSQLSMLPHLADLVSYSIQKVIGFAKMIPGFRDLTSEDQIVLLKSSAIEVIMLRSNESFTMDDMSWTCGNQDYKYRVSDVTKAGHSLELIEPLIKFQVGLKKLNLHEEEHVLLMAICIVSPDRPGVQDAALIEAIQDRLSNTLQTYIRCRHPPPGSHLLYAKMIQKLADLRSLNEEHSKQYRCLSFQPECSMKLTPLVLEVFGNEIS
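Signal is fluorescence polarization, reporting how far test compounds block the interaction of VDR with the SRC2-3 coregulator peptide after a 2 h room-temperature incubation.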
USP2a block: USP2a (human) protease inhibition; AID 463254; USP2 core, Ub-CHOP2 coupled fluorogenic reporter, 485/531; 330,000 compounds, 0.01% hits; Potency, µM (highest dose often 38.3 µM), for the others: top-dose activity change, negative = inhibition, hits mostly inhibitors; O75604;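 also: potency is read from the fitted curve at half-maximal effect; plate controls were DMSO wells for no effect and full inhibition by NEM control for full effect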
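Deubiquitinase activity read as fluorescence (485/531 nm) after Ub-CHOP2 cleavage activates the enterokinase reporter on its substrate; USP2 core 10nM, Ub-CHOP2 and substrate 25nM each, 30min compound preincubation then 60min RT; data normalized to NEM, curves fitted.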
USP1 inh: inhibitors of human USP1/UAF1 deubiquitinase. O94782. recombinant USP1/UAF1, Ub-Rhodamine cleavage fluorescence. 390,000 compounds, 0.23% hits. Potency, µM (doses to about 57.1 µM), without a hit: at the highest dose activity change, negative = inhibition, actives largely listed as inhibitors; also: potency is read from the fitted curve at half-maximal effect; nearly all actives have a fitted effect of over 60% in size
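Step one: compound is pinned into 1nM USP1/UAF1 in HEPES pH 7.8 buffer with TCEP. Step two: 15 min room-temperature incubation. Step three: Ub-Rho (150nM final) starts cleavage, tracked by fluorescence over six one-minute reads.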
* = called active by the depositor; ? = inconclusive; / = no result shown; ! = repeats disagree. Unless noted, calls follow the shape of the dose curve; as a rule, active = well fitted curve in the direction sought with a large enough effect; inconclusive = small, poorly fitted or top-dose-only effect, or another doubt; inactive = no such curve, though single readings can be large; an effect the other way counts as inactive or inconclusive. Unless noted, % is scaled to controls: 0 for no effect and ±100 for the full control effect.

SMILES | PLK1 PBD inh | FBPA coupling cs | GALK inhibitor | VDR inhibitor | USP2a block | USP1 inh
O=c1[nH]c2ccccc2nc1CCc1ccccc1 | 27µM* | 8 | 11% | 7% | 0% | -16%
CCc1ccc(NC2CC(=O)N(CCc3ccc(OC)c(OC)c3)C2=O)cc1 (centres undefined) | 27µM* | -1 | 2% | ? | 1% | -9%
COc1ccc(S(=O)(=O)N(C)C[C@H]2Oc3ccc(NC(=O)Nc4ccc5c(c4)OCO5)cc3CC(=O)N([C@@H](C)CO)C[C@@H]2C)cc1 | -13% | / | / | -4% | -13% | -12%
NC(=O)c1ccc(Nc2nnc(-c3ccc(O)cc3)c3ccccc23)cc1 | -9% | 4 | -3% | 2% | 9% | ?
Cc1ccc(S(=O)(=O)N2CCCCC2)cc1NC(=O)C1CCC1 | -4% | / | / | -10% | -2% | 5%
CC1(C)CC(=O)C(Sc2ccccc2[N+](=O)[O-])=C(O)C1 | 11µM* | 4 | / | -14% | 2% | -21%
C=C1C(=O)c2sccc2C(c2ccc(OC)c(OC)c2)C1COC(C)=O (centres undefined) | 27µM* | / | / | ? | / | ?
CCc1ccccc1Oc1nc(NC(C)C)nc2ccsc12 | -1% | / | / | / | / | /
Cn1nccc1C(=O)N1CCCC(C(=O)c2ccc(C(F)(F)F)cc2)C1 (centres undefined) | 1% | 0 | -1% | -13% | 2% | -21%
CC(=O)Nc1sc(C)c(C)c1C(=O)OC(C)C | 27µM* | 7 | 1% | -5% | 3% | -4%
CCOC(=O)c1[nH]c2ccccc2c1NC(=O)c1ccc(S(=O)(=O)N(C)C)cc1 | -13% | 0 | / | 6% | 1% | ?
COc1ccc(C(=O)NCCNc2ccc([N+](=O)[O-])cc2)cc1OC | -11% | -1 | 0% | ? | -1% | -11%
O=C1c2ccc3c4c(ccc(c24)C(=O)N1CCCCO)C(=O)N(CCCCO)C3=O | -5% | -40* | 4% | -13% | 4% | ?
O=C(CCNC(=O)c1ccc([N+](=O)[O-])cc1)Nc1cc(Cl)ccc1N1CCOCC1 | -12% | / | / | 18% | 1% | -9%
CSc1ccc(CN2CCC(N3CCC(C(=O)NC4CC4)CC3)CC2)cc1 | -13% | / | / | / | / | 9%
COc1cccc2c(=O)n(CC(=O)NC3CCCC3)ccc12 | -7% | 2 | 1% | -16% | 1% | 7%
CC(=O)C(=Nc1ccccc1Cl)NNc1ccc(Cl)cc1 | -2% | -1 | -3% | 45µM* | -11% | -10%
OCc1ccc(-c2ccc(-c3ccc(CO)s3)o2)s1 | / | -1 | / | 10µM* | / | /
CSc1nc(O)c(C(c2ccc(OC(C)C)cc2)c2c(O)nc(SC)[nH]c2=O)c(=O)[nH]1 | 11µM* | / | / | 22µM* | / | 3%
O=C(c1c(F)c(F)c(F)c(F)c1F)N1CCc2ccccc21 | 24µM* | / | / | ? | / | -5%
CCOC(=O)CC(NCc1ccc(OC)c(OCC)c1)c1ccc(C)cc1 (centres undefined) | 21µM* | 0 | 3% | -11% | 1% | -15%
CC(=O)c1ccc(NS(=O)(=O)c2ccc(N/C=C/C(=O)c3ccc(F)cc3)cc2)cc1 | 17µM* | 7 | -1% | -25% | 0% | -13%
NCCc1c(C(=O)O)[nH]c2ccc([N+](=O)[O-])cc12 | 21µM* | -3 | 0% | ? | 7% | -28%
CC1=C(C)C(=O)C(N2CCOCC2)=CC1=O | -12% | -60* | -1% | -19% | -1% | -7%
O=C(CCc1c[nH]c2ccccc12)N1CCN(c2ccc(O)cc2)CC1 | 27µM* | 2 | 0% | -7% | 0% | -9%
N=c1n(CCN2CCCCC2)c2ccccc2n1CC(=O)c1cccs1 | 0% | 4 | 7% | -1% | -1% | -16%
CCn1cc(CN2CCCC(C(=O)c3ccc(-c4ccccc4)c(F)c3)C2)cn1 (centres undefined) | 1% | 3 | 4% | 0% | -10% | -16%
O=C/C=C/c1c(-c2ccccc2)cc2oc3ccccc3cc1-2 | -12% | -3 | 6% | 35µM* | 2% | ?
